From PubChem BioAssay (NCATS) come the findings set out here.

Structures are written as SMILES. Results filed as inconclusive are left out. A number with no mark means an inactive call. Calls of active or inactive are those of the source. Calls follow the shape of the dose curve; as a rule, active = well fitted curve in the direction sought with a large enough effect; inconclusive = small, poorly fitted or top-dose-only effect, or another doubt; inactive = no such curve, though single readings can be large; an effect the other way counts as inactive or inconclusive.

Experiment [1] concerns the target Rap guanine nucleotide exchange factor 3 (Homo sapiens) (UniProt O95398). Briefly: Confirmatory qHTS for antagonist of cAMP-regulated guanine nucleotide exchange factor 3 (EPAC1) (AID 1645880). Also: nearly all actives have a fitted effect of over 55% in size. Also: potency is read from the fitted curve at half-maximal effect.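 As to activity, negative = inhibition: plate controls were DMSO only for no effect and full effect of the ATA control for full effect.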 The note with it: EPAC1 Rap1B-BODIPY-GDP exchange, fluorescence; activity, negative = inhibition: at 115 µM (top of the series). The essentials:
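Nucleotide exchange uses 100 nM EPAC1, 250 nM RAP1B-BODIPY-GDP and 50 uM GDP, with compounds in a concentration-titration series. After 5 min at room temperature, fluorescence (480 nm ex/540 nm em) is read every 5 min for 30 min. Data are normalized to control ATA and DMSO.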

The target is the same in experiment [2]. Briefly: Confirmatory qHTS for agonist of cAMP-regulated guanine nucleotide exchange factor 3 (EPAC1) (AID 1645881). Also: nearly all actives have a fitted effect of over 75% in size. Also: potency is read from the fitted curve at half-maximal effect.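 As to activation: EPAC1 catalysed release of BODIPY-GDP from Rap1B seen as fluorescence loss; 100% = effect of cAMP agonist control.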
In experiment [3] the target is Rap guanine nucleotide exchange factor 4 (Homo sapiens) (UniProt Q8WZA2). Briefly: Confirmatory qHTS for agonist of cAMP-regulated guanine nucleotide exchange factor 4 (EPAC2) (AID 1645884).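 Also: nucleotide exchange releases bodipy-GDP from Rap1 and this lowers its fluorescence; nearly all actives have a fitted effect of over 65% in size.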 Also: potency is read from the fitted curve at half-maximal effect. As to activation: % is scaled to controls: 0 for no effect and ±100 for the full control effect. A general note: Quantitative high-throughput screening tests each substance at several concentrations.
Experiment [4] concerns the target Rap guanine nucleotide exchange factor 3 (Homo sapiens) (UniProt O95398). As to the kind of experiment: Counterscreen qHTS for antagonist of cAMP-regulated guanine nucleotide exchange factor 3 (EPAC1) (AID 1645888).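 Also: fluorescence loss as bound BODIPY-GDP is released from Rap1B; % of control where 0% means no effect.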 The essentials: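 Measured: fluorescence of BODIPY-GDP bound to Rap1B, which falls as exchange proceeds. Conditions include 50 uM competing GDP, 5 and 30 min reads, and a later cAMP challenge for antagonist detection.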
On the technique in general: The purpose of a counterscreen is to sort out artefacts and off-target activity.

Sequence of Rap guanine nucleotide exchange factor 4 (Homo sapiens) (Q8WZA2 whole entry, looked up): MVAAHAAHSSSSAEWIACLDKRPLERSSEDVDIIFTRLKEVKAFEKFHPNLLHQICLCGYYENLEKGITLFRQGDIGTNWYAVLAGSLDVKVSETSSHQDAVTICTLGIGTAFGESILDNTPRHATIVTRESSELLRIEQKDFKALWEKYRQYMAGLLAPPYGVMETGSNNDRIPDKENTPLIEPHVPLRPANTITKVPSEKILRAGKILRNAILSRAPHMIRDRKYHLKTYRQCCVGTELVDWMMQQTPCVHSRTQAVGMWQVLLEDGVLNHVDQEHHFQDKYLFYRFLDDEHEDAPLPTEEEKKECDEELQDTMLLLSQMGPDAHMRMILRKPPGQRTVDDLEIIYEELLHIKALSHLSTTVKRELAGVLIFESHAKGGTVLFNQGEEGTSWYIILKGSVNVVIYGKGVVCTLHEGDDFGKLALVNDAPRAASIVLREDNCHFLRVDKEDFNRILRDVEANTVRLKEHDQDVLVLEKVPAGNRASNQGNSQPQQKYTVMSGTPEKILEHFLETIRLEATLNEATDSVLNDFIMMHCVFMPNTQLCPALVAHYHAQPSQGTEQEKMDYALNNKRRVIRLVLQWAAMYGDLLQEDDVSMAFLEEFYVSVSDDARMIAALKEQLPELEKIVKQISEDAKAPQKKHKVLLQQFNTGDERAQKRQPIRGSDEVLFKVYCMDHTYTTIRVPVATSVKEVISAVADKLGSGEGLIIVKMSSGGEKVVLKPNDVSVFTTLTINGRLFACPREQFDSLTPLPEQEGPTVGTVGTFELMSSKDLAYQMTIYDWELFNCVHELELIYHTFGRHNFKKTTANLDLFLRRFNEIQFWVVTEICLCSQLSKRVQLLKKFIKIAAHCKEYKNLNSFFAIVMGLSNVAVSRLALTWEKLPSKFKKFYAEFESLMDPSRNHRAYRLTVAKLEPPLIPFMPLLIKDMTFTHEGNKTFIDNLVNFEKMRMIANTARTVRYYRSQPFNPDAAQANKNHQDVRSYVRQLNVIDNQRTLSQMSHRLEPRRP
Sequence of Rap guanine nucleotide exchange factor 3 (Homo sapiens) (O95398 whole entry, looked up): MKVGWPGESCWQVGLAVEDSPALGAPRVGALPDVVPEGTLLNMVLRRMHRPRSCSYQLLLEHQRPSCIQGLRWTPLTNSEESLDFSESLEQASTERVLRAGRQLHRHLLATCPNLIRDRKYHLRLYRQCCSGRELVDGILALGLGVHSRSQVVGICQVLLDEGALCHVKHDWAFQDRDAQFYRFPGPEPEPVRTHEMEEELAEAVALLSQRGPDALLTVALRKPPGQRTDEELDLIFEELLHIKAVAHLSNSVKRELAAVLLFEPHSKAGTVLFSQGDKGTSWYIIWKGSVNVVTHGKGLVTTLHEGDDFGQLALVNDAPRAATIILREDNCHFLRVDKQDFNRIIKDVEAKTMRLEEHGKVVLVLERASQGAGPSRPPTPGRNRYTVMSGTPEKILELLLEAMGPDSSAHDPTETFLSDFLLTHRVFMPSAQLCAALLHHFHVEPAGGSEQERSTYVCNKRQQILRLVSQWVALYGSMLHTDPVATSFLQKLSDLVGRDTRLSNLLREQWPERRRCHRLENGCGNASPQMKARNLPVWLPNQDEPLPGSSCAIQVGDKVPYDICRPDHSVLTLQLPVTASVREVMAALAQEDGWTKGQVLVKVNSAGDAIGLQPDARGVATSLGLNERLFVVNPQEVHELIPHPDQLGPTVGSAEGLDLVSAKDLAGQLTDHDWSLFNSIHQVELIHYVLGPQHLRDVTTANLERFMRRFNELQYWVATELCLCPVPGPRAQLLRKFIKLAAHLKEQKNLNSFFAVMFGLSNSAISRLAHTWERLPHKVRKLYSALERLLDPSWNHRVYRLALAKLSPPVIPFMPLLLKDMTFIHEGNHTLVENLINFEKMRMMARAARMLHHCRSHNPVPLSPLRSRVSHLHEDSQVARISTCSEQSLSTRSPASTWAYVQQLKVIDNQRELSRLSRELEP

`CC(=O)c1ccc(N2CCN(C(=O)/C=C/c3ccc4ccccc4n3)CC2)cc1`: the Potency result in experiment [1], in experiment [2] and in experiment [4] was “inactive” in each case. For the same compound, in experiment [3], the Potency is 89.1 µM (active).

In the case of `Cc1ccc([N+](=O)[O-])cc1NC(=O)c1ccc(-c2ccccc2)cc1`, the Potency result in experiment [1], in experiment [2], in experiment [3] and in experiment [4] was “inactive” throughout.

Take `O=C(CN1C(=O)c2ccccc2C1=O)Nc1cc([N+](=O)[O-])ccc1O`: the Potency result in experiment [1], in experiment [2], in experiment [3] and in experiment [4] was “inactive” each time.

In the case of `Cc1cccc(C(=O)Oc2ccc(/C=N/NC(=O)c3cc(O)cc(O)c3)cc2)c1`, the Potency in experiment [1] is 16.9 µM (active). In addition, the Potency result in experiment [2], in experiment [3] and in experiment [4] was “inactive” each time.

As to `O=C(Cc1ccccc1Cl)Nc1ccc(S(=O)(=O)N2CCOCC2)cc1`, the Potency entry in experiment [1], in experiment [2], in experiment [3] and in experiment [4] was “inactive” throughout.

`CC(C)C(NC(=O)c1ccccc1)C(=O)OCn1nnc2ccccc2c1=O` (centres undefined): the Potency entry in experiment [1], in experiment [2], in experiment [3] and in experiment [4] was “inactive” throughout.

For the compound `CC(=O)N1CCc2c(sc(NC(=O)CS(=O)(=O)c3ccc(F)cc3)c2C(N)=O)C1`, the Potency result in experiment [1], in experiment [2], in experiment [3] and in experiment [4] was “inactive” throughout.

As for `O=c1[nH]nc(CNc2ccc(O)cc2)c2ccccc12`, the Potency result in experiment [1], in experiment [2], in experiment [3] and in experiment [4] was “inactive” in each case.

`Cc1ccc(Sc2ncccc2C(=O)N(C)Cc2cccs2)c(C)c1`: the Potency entry in experiment [1], in experiment [2], in experiment [3] and in experiment [4] was “inactive” in each case.

Take `Cc1cccc(C)c1-n1nnnc1C(c1ccnc2ccccc12)N(CCC#N)Cc1ccccc1` (centres undefined): the Potency entry in experiment [1], in experiment [2], in experiment [3] and in experiment [4] was “inactive” in each case.

Turning to `CN(C)CCNC(=O)c1ccc(-c2cn3c(-c4ccc(Oc5ccccc5)cc4)cnc3cn2)cc1`, the Potency result in experiment [1], in experiment [2], in experiment [3] and in experiment [4] was “inactive” in each case.

As to `O=C1/C(=C\c2cc([N+](=O)[O-])ccc2O)SC(=S)N1Cc1ccc(Cl)cc1`, the Potency in experiment [1] is 75.7 µM (active). In addition, the Potency result in experiment [2], in experiment [3] and in experiment [4] was “inactive” in each case.

Turning to `C=C(C)Cn1c(C)cc(C)c(S(=O)(=O)c2ccc(C)cc2)c1=O`, the Potency entry in experiment [1], in experiment [2], in experiment [3] and in experiment [4] was “inactive” in each case.

Turning to `CCOC(=O)c1ccccc1NC(=O)COC(=O)C(Cc1c[nH]c2ccccc12)NC(C)=O` (centres undefined), the Potency result in experiment [1], in experiment [2], in experiment [3] and in experiment [4] was “inactive” throughout.

Consider `CCN(CC)c1ccc2cc(-c3nnc(-c4cccc(Cl)c4)o3)c(=O)oc2c1`, for which the Potency result in experiment [1] and in experiment [4] was “inactive” in each case. In addition, the Potency is 44.7 µM (active) in experiment [2] and 35.5 µM (active) in experiment [3].

`COC(=O)/C(=C/Nc1ccc(O)cc1)[N+](=O)[O-]`: the Potency result in experiment [1], in experiment [2], in experiment [3] and in experiment [4] was “inactive” each time.

Take `CC(=O)c1ccc(N2CCN(C(=O)c3cc(-c4cccnc4)nc4ccc(Br)cc34)CC2)cc1`: the Potency result in experiment [1], in experiment [2], in experiment [3] and in experiment [4] was “inactive” throughout.

As for `CCc1nc2ccccc2c(C(=O)NCc2ccccc2)c1C`, the Potency entry in experiment [1], in experiment [2], in experiment [3] and in experiment [4] was “inactive” in each case.

As for `NC1=C(Cl)C(=O)c2ccc(S(N)(=O)=O)cc2C1=O`, the Potency in experiment [1] was 75.7 µM (active). Also, the Potency entry in experiment [2], in experiment [3] and in experiment [4] was “inactive” throughout.

For `Cc1nc2sc(C(c3cccs3)N3CCN(C(=O)c4ccco4)CC3)c(O)n2n1` (centres undefined), the Potency result in experiment [1], in experiment [2], in experiment [3] and in experiment [4] was “inactive” in each case.

With `CCCCOc1ccc(NS(=O)(=O)c2ccc(-n3cnnn3)cc2)cc1`, the Potency result in experiment [1], in experiment [2], in experiment [3] and in experiment [4] was “inactive” throughout.

With `O=[N+]([O-])c1ccccc1O[C@@H]1O[C@H](CO)[C@H](O)[C@H](O)[C@H]1O`, the Potency result in experiment [1], in experiment [2], in experiment [3] and in experiment [4] was “inactive” throughout.

Consider `CC(=O)C1C(=O)C=C(c2cccs2)CC1c1ccccc1` (centres undefined), for which the Potency entry in experiment [1] and in experiment [2] was “inactive” each time. In experiment [3], the activation is -4.19% [at 17.1 µM, percent relative to cAMP agonist control]. In experiment [4], the activity change, negative = inhibition was 2.3% [at 30.8 µM].

For `COC(=O)C1=CN(Cc2cccs2)C=C(C(=O)OC)C1c1cccc(O)c1`, the Potency entry in experiment [1], in experiment [2], in experiment [3] and in experiment [4] was “inactive” in each case.

Consider `COCCN(C(=O)c1cc2c(s1)CCCCC2)c1c(N)n(Cc2ccccc2)c(=O)[nH]c1=O`, for which the Potency result in experiment [1], in experiment [2], in experiment [3] and in experiment [4] was “inactive” in each case.

For the compound `CCCc1nc2c3ccccc3ccn2c1CC(C)(C)C`, the Potency entry in experiment [1], in experiment [2], in experiment [3] and in experiment [4] was “inactive” in each case.

Turning to `Nc1ccc(Oc2ncccn2)cc1`, the Potency result in experiment [1], in experiment [2], in experiment [3] and in experiment [4] was “inactive” in each case.

For `COc1cc(/C=C2\COC/C(=C\c3ccc(O)c(OC)c3)C2=O)ccc1O`, in experiment [1], the Potency is 23.9 µM (active). In addition, the Potency entry in experiment [2], in experiment [3] and in experiment [4] was “inactive” throughout.

As for `CCN(CC)C(=O)Cn1c(SCCOc2ccc(Cl)cc2)nc2ccccc21`, the Potency entry in experiment [1], in experiment [2], in experiment [3] and in experiment [4] was “inactive” in each case.

In the case of `Cc1cc(NC(=O)COC(=O)C(C)Oc2ccc(Cl)cc2Cl)no1` (centres undefined), the Potency entry in experiment [1], in experiment [2], in experiment [3] and in experiment [4] was “inactive” each time.

Consider `Cc1ccc2oc(=O)c(/C=C(\O)c3ccco3)nc2c1`, for which the Potency result in experiment [1] and in experiment [4] was “inactive” each time. Moreover, the values for the Potency in experiment [2] and in experiment [3] were 89.1 µM (active) and 100 µM (active), respectively.
